# According to PubChem BioAssay AID1259422 (The Scripps Research Institute Molecular Screening Center, 2018):
# Among all 640,000 compounds or so, about 9,300 (1.5%) were called active. Cut-off read from the data, not from the text of the source: active = inhibition above about 32%; inactive = the rest. The list comes from a sample in which actives are over-represented; it also holds similar structures and randomly drawn compounds.
# Experiment: TEAD-YAP interaction inhibition, primary screen, TEAD-YAP interaction inhibitor project, luminescence, HEK-TIYL cells (AID 1259422);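 note: 0% = median of test compound wells and 100% = reference inhibitor wells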
# Details: TEAD-Gal4/YAP UAS-luciferase luminescence, at 9.12 µM, stronger effect = higher value
row,SMILES,inhibition
1,Cc1cc(C)c(/C=C/c2cc(C(F)(F)F)[nH]c(=O)n2)cc1C,-9.26% (inactive)
2,O=C(NCCc1ccccc1)C1CCC(Cn2c(SCc3ccc(Cl)cc3)nc3ccccc3c2=O)CC1 (configuration not stated),6.47% (inactive)
3,COc1ccc2nc(NC(=O)CN3C(=S)NC(C)(C)CC3C)sc2c1 (configuration not stated),3.44% (inactive)
4,c1cnc(Nc2nc(Nc3ccc(N4CCOCC4)cc3)c3ncn(-c4ccsc4)c3n2)nc1,51.1% (active)
5,CC(=O)c1ccc(NC(=O)CN2C(=O)C3C4CCC(C4)C3C2=O)cc1 (configuration not stated),-12% (inactive)
6,COc1cccc(Nc2nnc(Cc3ccc(Cl)cc3)c(=O)[nH]2)c1,7.31% (inactive)
7,O=C(Nc1ccc2c3c(cccc13)CC2)c1cc([N+](=O)[O-])ccc1Br,59.8% (active)
8,COc1ccc(-c2cc(C(=O)NC3CCCC(C)C3C)c3ccccc3n2)cc1 (configuration not stated),1.88% (inactive)
9,O=[N+]([O-])c1ccc2c(c1)nc1ccccn12,-11.7% (inactive)
10,CCOC(=O)/C(N=Nc1cc(C(=O)O)cc(C(=O)O)c1)=C(\C)O,8.94% (inactive)
11,CN1CCN(C(=O)c2ccc(-c3ccc(C(=O)NCCOc4ccccc4)s3)cc2)CC1,-10.2% (inactive)
12,COc1cc(OC)c(OC)cc1/C=N/NC(=O)c1ccccn1,-43.7% (inactive)
13,CC(=O)Nc1cc(-c2nc3cc(C(C)C)ccc3o2)ccc1Cl,-35.8% (inactive)
14,CCOc1ccc(CN2CCN(Cc3ccc(OC)c(OCC)c3)CC2)cc1,-0.01% (inactive)
15,COc1ccc(C(=O)N2CCC[C@@H]2[C@@H](O)c2cccs2)cc1Cn1cccn1,-11.1% (inactive)
16,C=CCN1C(=S)NC2CC1(C)Oc1c(OC)cccc12 (configuration not stated),2.23% (inactive)
17,[O-][n+]1onc2c1CCc1[nH]c(-c3ccccc3)nc1-2,41.9% (active)
18,O=C(Nc1ccc(-c2nc3cc(Cl)ccc3o2)cc1)c1ccc(-c2ccc(Cl)cc2)o1,-100% (inactive)
19,COc1ccc(C(=O)N/C(=C/c2ccc([N+](=O)[O-])cc2)C(=O)Nc2cc(Cl)cc(Cl)c2)c(Cl)c1,-19% (inactive)
20,Oc1ccc(/C=N/Nc2nn[nH]n2)c(O)c1,-11.8% (inactive)
21,CNC(=O)c1ccccc1Nc1cc(NC(=O)C(F)(F)c2ccccc2)ncc1C(F)(F)F,41.9% (active)
22,CCOc1ccccc1C(=O)Nc1c(C(=O)Nc2ccccc2F)oc2cccnc12,41.9% (active)
23,COc1cc(/C=N/NC(=O)CC(=O)NCC(C)C)ccc1O,8.56% (inactive)

row,SMILES,inhibition
1,Cc1ccccc1CCNCc1ccc(C(=O)O)s1,-4.88% (inactive)
2,Cc1ccc(/C=N\NC(=O)c2cc(C(C)(C)C)[nH]n2)cc1,45.2% (active)
3,Cc1ccc(NC(=O)c2ccc(C#N)cc2)c(C(=O)c2ccccc2)c1,4.87% (inactive)
4,COc1ccc(Cc2nc3sc4c(c3c(=O)n2N)CCCC4)cc1OC,29.2% (inactive)
5,Cc1ncc(-c2ccncn2)c(-c2ccc(C(F)(F)F)nc2)n1,6.09% (inactive)
6,Cc1cccc(CC(=O)Nc2cnn(-c3cccc(C(=O)N(C)Cc4ccon4)c3)c2)c1,8.24% (inactive)
7,Cc1c(Cl)cccc1NC(=O)NNC(=O)C(N)=O,17% (inactive)
8,CN1CCN(c2ncn(-c3ccc(Nc4nccc(-c5ccc(NS(C)(=O)=O)cc5)n4)cc3)n2)CC1,-0.18% (inactive)
9,Clc1ccccc1Nc1nc(N2CCOCC2)c2ccccc2n1,0.09% (inactive)
10,CCC(C)NC(=O)c1ccc(N2CCC3(CC2)OCCO3)c([N+](=O)[O-])c1 (configuration not stated),-13.8% (inactive)
11,Cc1ccc2oc(=O)c3cnn(CC(=O)N4CCN(c5ccccn5)CC4)c3c2c1,1.66% (inactive)
12,COC(=O)c1c(NC(=O)c2cc3ccccc3oc2=O)sc2c1CCCC2,-7.92% (inactive)
13,CCC(CC)NS(=O)(=O)c1ccccc1[N+](=O)[O-],12.2% (inactive)
14,O=C(Nc1cccc(NC(=O)c2cccc(Cl)c2Cl)c1)c1ccco1,-0.83% (inactive)
15,CC1CC(=O)Nc2ccccc2N1C(=O)Cc1ccc(Cl)cc1 (configuration not stated),-16.4% (inactive)
16,CCc1ccccc1Nc1cc(C)nc2ncnn12,-7.4% (inactive)
17,Oc1cccc(/C=N/Nc2ccc(Cl)nn2)c1O,79.2% (active)
18,COc1ccc(CCNc2nc(-c3c(C)noc3C)nc3c2ncn3Cc2ccc(C(F)(F)F)cc2)cc1,40.4% (active)
19,O=C(O)c1nnn(-c2ccccc2)c1C(=O)O,5.21% (inactive)
20,CCOc1ccc(C(C)NC(=O)Cc2ccccc2)cc1 (configuration not stated),13.1% (inactive)
21,NC1=NC(=Nc2cc(Cl)cc(Cl)c2)c2ccccc21,-2.03% (inactive)
22,OC[C@@H]1CCCN1c1ccnc2c(-c3cccc4ccccc34)cnn12,-40.1% (inactive)
23,O=C(CSc1cccc2cccnc12)N/N=C/c1cccnc1,46.5% (active)

row,SMILES,inhibition
1,Fc1ccc(Nc2nc(NCc3ccccc3)c3ccccc3n2)cc1,42% (active)
2,COc1ccc(C(=O)N/C(=C/c2ccc(Cl)cc2)C(N)=O)cc1,-2.4% (inactive)
3,O=C(CN1C(=O)/C(=C/c2ccccc2)Sc2ccccc21)N1CCCC1,-1.18% (inactive)
4,CNC(=O)c1cc(F)ccc1Nc1cc(Nc2ccc3nc[nH]c3c2)ncc1C(F)(F)F,-9.89% (inactive)
5,CC1CN(CC(=O)NCc2cc(-c3ccccc3)on2)Cc2ccccc2O1 (configuration not stated),-5.63% (inactive)
6,O=C(O)CCCCCN1C(=O)/C(=C/c2ccc3c(c2)OCO3)SC1=S,43.9% (active)
7,Cc1cc(C)c(OCCn2c(-c3ccc(Cl)cc3)nc3ccccc3c2=O)c(C)c1,-10.6% (inactive)
8,Cc1ccc2nc(NCc3ccccc3)nc(-c3ccccc3)c2c1,-0.32% (inactive)
9,COc1ccccc1N=c1scc(-c2ccccc2)n1CCO,1.29% (inactive)
10,CCCOc1ccc(/C(O)=C2/C(=O)C(=O)N(CCN3CCOCC3)C2c2ccc(F)cc2)cc1C (configuration not stated),-9.41% (inactive)
11,C=CCn1c(SCC(=O)N2CCCCCC2)nc2scc(-c3ccc(C)o3)c2c1=O,-7.67% (inactive)
12,Cc1cccc2nc(CNC(=O)CCCn3nnnc3CN3CCC(C)CC3)cn12,3.48% (inactive)
13,CN(C)c1nc(N)nc(CSc2ccccn2)n1,-4.14% (inactive)
14,Cc1ccccc1-n1c(SCC(=O)NNC(=O)c2ccco2)nnc1-c1cccnc1,-12% (inactive)
15,COCCNC(=O)c1ccc2c(c1)N=C(C)c1cc(Br)ccc1S2,52.5% (active)
16,O=C(NCc1ccc(F)cc1)c1ccc2nc3[nH]c4ccccc4c3nc2c1,4.49% (inactive)
17,O=C(Cc1cccc(Cl)c1)NCC1CCC2(CCN(C(=O)C3CC3)CC2)O1 (configuration not stated),-0.11% (inactive)
18,Cc1nccn1CC(O)COc1ccc(Br)cc1 (configuration not stated),5.95% (inactive)
19,COCCCNc1ncnc2ccc(I)cc12,29.9% (inactive)
20,COc1cccc(OCC(=O)N2CCC3(CC2)OCc2ccccc2O3)c1,-8.9% (inactive)
21,CCCOc1ccc(Cc2c(Cl)nc(SC)nc2NC)cc1,35.1% (active)
22,c1cncc(Nc2nccc(Nc3ccc(N4CCOCC4)cc3)n2)c1,2.14% (inactive)
23,CN(CCC#N)C(=O)Cn1ncc2c1-c1ccccc1OC2,4.76% (inactive)

row,SMILES,inhibition
1,Cc1cnc(CNc2cc(-c3cncc(-c4ccc(F)cc4)c3)nc(C)n2)cn1,33% (active)
2,COc1ccc(S(=O)(=O)N2CCCc3ccccc32)cc1Cl,36.9% (active)
3,Cc1ccc(CN(C)Cc2c(C(=O)N3CCN(C4CCCCC4)CC3)nc3ccccn23)o1,-4.7% (inactive)
4,CCC/C=N/NC(=O)c1cc(OC)c(OC)c(OC)c1,59.2% (active)
5,Cc1cccc(NC(c2ccc3c(c2)OCO3)c2ccc3ccc(C)nc3c2O)n1 (configuration not stated),15.8% (inactive)
6,COc1ccccc1Nc1nc(-c2ccc(Cl)cc2)cs1,-12% (inactive)
7,COc1cc(Nc2nccn3c(-c4cccc(NC(C)=O)c4)cnc23)cc(OC)c1OC,51.5% (active)
8,C[C@@H]1CN(C(=O)C2CC23CCN(Cc2coc4ccccc4c2=O)CC3)C[C@H](C)O1 (some centres not stated),-6.72% (inactive)
9,CC1=C(C(=O)Nc2cc(Cl)ccc2C(=O)O)SCCO1,5.44% (inactive)
10,Cc1cc(C(=O)N/N=C/c2ccc(Br)c([N+](=O)[O-])c2)n[nH]1,6.76% (inactive)
11,O=C(Nc1ccc(Br)cc1)c1cc2ccccc2c(=O)o1,-8.82% (inactive)
12,Cc1ccccc1-n1c(SCC(=O)c2c[nH]c3ccccc23)nnc1-c1cccnc1,48.9% (active)
13,O=C(Nc1ccc(Cl)c(C(=O)O)c1)c1ncn[nH]1,1.11% (inactive)
14,Cc1cc(C)nc(NS(=O)(=O)c2ccc(NC(=O)/C=C/c3ccc(F)cc3)cc2)n1,-8.5% (inactive)
15,COC(=O)C1=C(C)N(C)C(=O)/C1=C\c1cc(C)n(-c2ccc(Br)cc2)c1C,-6.34% (inactive)
16,Cc1sc2nc3n(c(=O)c2c1-c1cccs1)CCC3,-2.17% (inactive)
17,N#C/C(=C\c1cn(-c2ccccc2)nc1-c1ccc(Cl)cc1)C(N)=O,2.99% (inactive)
18,Cc1ccc(C(=O)N/N=C\c2ccc(-c3cccc(C(=O)O)c3)o2)cn1,-9% (inactive)
19,CC1=NN(c2ccccc2)C(=O)C1/C=C1\SC(=O)NC1=O (configuration not stated),13.7% (inactive)
20,CCOc1ccc2nc(NC(=O)C3CC3)sc2c1,-49.8% (inactive)
21,CCN(CC)C(=O)CSc1nc2ccsc2c(=O)n1CCc1ccccc1,16.3% (inactive)
22,CN1CCN(c2ncnc3c2c(-c2ccccc2)cn3-c2ccccc2)CC1,4.3% (inactive)
23,Cn1ncc(I)c1C(=O)N1CCc2ccccc2C1,-9.15% (inactive)
